“And” between values parts separate entries of the source, which are not always exact repeats. Equal entries are not always repeated. Values without a mark were called inactive. Results filed as inconclusive are left out. Where a structure was tested more than once in an assay, its records may differ in their call. The source made the active and inactive calls. Unless noted, calls follow the shape of the dose curve; as a rule, active = well fitted curve in the direction sought with a large enough effect; inconclusive = small, poorly fitted or top-dose-only effect, or another doubt; inactive = no such curve, though single readings can be large; an effect the other way counts as inactive or inconclusive.

Experiment [1] can be described thus: Cell Viability - Jurkat (AID 426;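 active = dose-dependent loss of cell ATP signal giving a full or clear fitted curve, ranked by lower potency value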; also: potency is read from the fitted curve at half-maximal effect). The conditions noted are these: qHTS. The gist of the method: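 qHTS, 1536-well; Jurkat E6-1, 5000 cells/well, complete medium; cpd 40 hr, 37 °C; CellTiter-Glo 20 min RT; luminescence. AC50 by Hill fit.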
Background: qHTS replaces the single test concentration by a dilution series.

Experiment [2] can be described thus: Cell Viability - Hek293 (AID 427;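 active = compounds whose dose-response curve shows a full or clear partial loss of cell viability, called from curve shape rather than a numeric limit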;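 also: potency is read from the fitted curve at half-maximal effect; cells exposed to compound for 40 hours at 37 °C before reading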). The conditions noted are these: qHTS. The gist of the method: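 HEK293 cells in complete medium were exposed to compound for 40 hr at 37 °C, then cellular ATP was read by CellTiter-Glo luminescence. Data were normalized to DMSO (basal) and 100 uM tamoxifen (100% inhibition), and AC50 came from Hill fits.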
Experiment [3] can be described thus: Cell Viability - NIH 3T3 (AID 541).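 Also: plate controls were DMSO alone for no effect and tamoxifen positive control for full effect; nearly all actives have a fitted effect of over 25% in size.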 The conditions noted are these: NIH 3T3 cell viability, qHTS; activity change, negative = cytotoxicity: at 92.2 µM (top of the series). The gist of the method: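 Luminescent ATP signal (CellTiter-Glo) served as the viability read-out after NIH 3T3 cells were exposed to compounds over a concentration range for 40 hr at 37 °C. Hill-equation modelling of concentration-response data gave AC50.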

Experiment [4] can be described thus: Cell Viability - SH-SY5Y (AID 544).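 Also: 0% = DMSO alone and -100% = 100 µM tamoxifen; nearly all actives have a fitted effect of over 55% in size.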 The conditions noted are these: SH-SY5Y neuroblastoma cell viability; viability change, negative = cytotoxic: at 92.2 µM (top of the series). The procedure, abridged: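 Luminescent ATP read-out (CellTiter-Glo) measures loss of viable SH-SY5Y neuroblastoma cells after 40 hr compound exposure at 37 °C. AC50 values derive from standard Hill modelling of qHTS concentration-response data.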

A short description of experiment [5]: Cellular Toxicity (caspase-3) MRC-5 (AID 659). The conditions noted are these: MRC-5 cells, luminescence, normalized: DMSO 0%, 10 µM staurosporine 100%; series mostly up to 91.7 µM. The procedure, abridged: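 Concentration-dependent caspase 3/7 activation is measured in human normal lung fibroblasts (MRC-5) following 16-hour treatment. AC50 values come from standard Hill-equation modeling of luminescence normalized to DMSO and 10 uM staurosporine.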

Experiment [6] deals with Vitamin D3 receptor (Homo sapiens) (UniProt P11473). In words: qHTS assay for small molecule antagonists of vitamin D receptor signaling (AID 588541; calls by dose curve;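 also: receptor activated by calcitriol during compound treatment; % is scaled to controls: 0 for no effect and ±100 for the full control effect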). The conditions noted are these: HEK293T VDR-UAS-bla, beta-lactamase ratio, antagonist mode; series mostly up to 76.7 µM. The procedure, abridged: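 Antagonist-mode beta-lactamase reporter assay: HEK293T VDR-UAS-bla cells were exposed to titrated compound alongside 1-alpha,25-dihydroxyvitamin D3 at 3 nM final for 16 h. Values were normalized to the 50 nM agonist control and DMSO basal, with IC50 and efficacy from Hill equation fits.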
Chain of Vitamin D3 receptor (Homo sapiens) (P11473 whole entry, looked up): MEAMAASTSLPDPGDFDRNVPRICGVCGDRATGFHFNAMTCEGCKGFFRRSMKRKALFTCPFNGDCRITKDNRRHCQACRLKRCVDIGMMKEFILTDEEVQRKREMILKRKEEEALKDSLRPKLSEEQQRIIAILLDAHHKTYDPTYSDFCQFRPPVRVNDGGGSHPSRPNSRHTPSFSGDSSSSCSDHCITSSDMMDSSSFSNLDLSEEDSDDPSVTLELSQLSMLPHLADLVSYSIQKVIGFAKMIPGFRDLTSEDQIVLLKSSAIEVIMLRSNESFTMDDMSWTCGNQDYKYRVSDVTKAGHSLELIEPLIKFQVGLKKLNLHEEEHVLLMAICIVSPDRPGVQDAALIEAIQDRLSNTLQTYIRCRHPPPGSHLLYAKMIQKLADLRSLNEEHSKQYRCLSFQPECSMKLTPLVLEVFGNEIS

The target is the same in experiment [7]. In words: qHTS assay for small molecule agonists of vitamin D receptor signaling (AID 588543; calls by dose curve;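 also: 0% = DMSO basal and 100% = reference agonist control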). The conditions noted are these: HEK293T VDR-UAS-bla, beta-lactamase ratio, 16 h; series mostly up to 76.8 µM. The gist of the method:
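β-lactamase reporter, VDR-UAS-bla HEK293T, agonist mode. Cells plated 5 h at 37 °C, compound titration 16 h at 37 °C, CCF4 dye 2 h RT, ratio 460/530 nm. Hill fit → EC50, efficacy vs 50 nM 1α,25-(OH)2D3.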

The target in experiment [8] is Voltage-gated inwardly rectifying potassium channel KCNH2 (Homo sapiens) (UniProt Q12809). In words: qHTS Assay for Small Molecule Inhibitors of the Human hERG Channel Activity (AID 588834).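 Also: lower thallium flux fluorescence means stronger hERG block; nearly all actives have a fitted effect of over 50% in size.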 Also: potency is read from the fitted curve at half-maximal effect. The conditions noted are these: U2OS BacMam hERG, FluxOR thallium flux fluorescence; series mostly up to 92.2 µM. The gist of the method:
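Concentration-response qHTS measuring drop in thallium-sensitive dye signal. U2OS cells carrying BacMam hERG; compound exposure ~10 min, then stimulation buffer and 2 min read at 1 sec intervals.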

A short description of experiment [9]: qHTS assay for small molecule activators of the p53 signaling pathway (AID 651743; active = well fitted activation curve with a large enough effect in the signal ratio, not every such curve was filed as active; the % refers to the signal ratio; also: potency is read from the fitted curve at half-maximal effect; as to activation: % of control where 0% means no effect). The conditions noted are these: HCT-116 p53RE-bla, beta-lactamase FRET ratio, 16 h; activation: active compounds read high. The procedure, abridged:
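Read-out is fluorescence intensity from the LiveBLAzer B/G FRET substrate, added for 2 hours at room temperature after HCT-116 p53RE-bla cells had been incubated with compounds for 16 hours at 37 C.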

The target of experiment [10] is Tumor necrosis factor (Homo sapiens) (UniProt P01375). In words: qHTS assay to identify small molecules that stimulate Tumor Necrosis Factor-alpha (TNF-alpha) secretion (AID 651757; active = well fitted curve in the direction sought with a large enough effect in the signal ratio; the % refers to the signal ratio; also: 0% is about no effect). The conditions noted are these: Human cells, HTRF 665/615 ratio; series mostly up to 92.2 µM. The gist of the method:
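Read-out is HTRF, a TR-FRET sandwich of cryptate- and XL665-labeled anti-TNF-alpha antibodies detecting cytokine secreted by THP-1 cells. Cells had been incubated with test compounds at 37 C for 17 hrs beforehand.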

Experiment [11] is described as follows: qHTS assay for small molecule antagonists of the retinoid-related orphan receptor gamma (ROR-gamma) signaling pathway - cell viability counter screen (AID 720652; active = well fitted curve in the direction sought with a large enough effect in the repeat runs; an effect the other way counts as inactive or inconclusive;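 also: compound exposure lasted 16 hr before ATP read; % is scaled to controls: 0 for no effect and ±100 for the full control effect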). The conditions noted are these: RORgamma reporter cell line viability counter screen; series mostly up to 92.2 µM. The procedure, abridged: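 Luminescence from CellTiter-Glo after 30 min at room temperature reported cellular ATP as the cytotoxicity measure. Cells were the CHO reporter line with doxycycline-induced ROR-gamma expression, exposed to compound for 16 hr at 37 C.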

Experiment [12] in a line: qHTS assay for small molecule activators of the human pregnane X receptor (PXR) signaling pathway (AID 720659; call rule not given here; also: 0% is about no effect). The conditions noted are these: DPX-2 HepG2 CYP3A4-luciferase, 24 h; series mostly up to 92.3 µM.
Experiment [13] in a line: Cellular Toxicity (caspase-3) BJ (AID 658). The conditions noted are these: BJ fibroblasts, luminescence; Potency: caspase-3 activation; series mostly up to 91.7 µM. The procedure, abridged: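 Readout: Caspase-Glo 3/7 luminescence increase in BJ cells after 16 hr treatment at 37 °C. Staurosporine and tamoxifen served as positive controls; AC50 values came from Hill modelling of data normalized to DMSO and 10 uM staurosporine.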

The target in experiment [14] is Glucocorticoid receptor (Homo sapiens) (UniProt P04150). In words: qHTS assay for small molecule agonists of glucocorticoid receptor signaling (AID 588532; active = well fitted curve in the direction sought with a large enough effect in the signal ratio, with a control signal flat; the % refers to the signal ratio;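 also: 100% = dexamethasone at 0.1 µM and 0% = DMSO only wells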). The conditions noted are these: HeLa MMTV-bla, beta-lactamase ratio, agonist, 18 h; active compounds read high; percent of dexamethasone control, DMSO zero. The gist of the method: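 Using MMTV-bla HeLa cells in medium with 1% stripped FBS and 25 mM HEPES, compounds were titrated and incubated overnight-length (18 h). Beta-lactamase cleavage of CCF4 was quantified by dual-emission fluorescence.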
Chain of Glucocorticoid receptor (Homo sapiens) (P04150 whole entry, looked up): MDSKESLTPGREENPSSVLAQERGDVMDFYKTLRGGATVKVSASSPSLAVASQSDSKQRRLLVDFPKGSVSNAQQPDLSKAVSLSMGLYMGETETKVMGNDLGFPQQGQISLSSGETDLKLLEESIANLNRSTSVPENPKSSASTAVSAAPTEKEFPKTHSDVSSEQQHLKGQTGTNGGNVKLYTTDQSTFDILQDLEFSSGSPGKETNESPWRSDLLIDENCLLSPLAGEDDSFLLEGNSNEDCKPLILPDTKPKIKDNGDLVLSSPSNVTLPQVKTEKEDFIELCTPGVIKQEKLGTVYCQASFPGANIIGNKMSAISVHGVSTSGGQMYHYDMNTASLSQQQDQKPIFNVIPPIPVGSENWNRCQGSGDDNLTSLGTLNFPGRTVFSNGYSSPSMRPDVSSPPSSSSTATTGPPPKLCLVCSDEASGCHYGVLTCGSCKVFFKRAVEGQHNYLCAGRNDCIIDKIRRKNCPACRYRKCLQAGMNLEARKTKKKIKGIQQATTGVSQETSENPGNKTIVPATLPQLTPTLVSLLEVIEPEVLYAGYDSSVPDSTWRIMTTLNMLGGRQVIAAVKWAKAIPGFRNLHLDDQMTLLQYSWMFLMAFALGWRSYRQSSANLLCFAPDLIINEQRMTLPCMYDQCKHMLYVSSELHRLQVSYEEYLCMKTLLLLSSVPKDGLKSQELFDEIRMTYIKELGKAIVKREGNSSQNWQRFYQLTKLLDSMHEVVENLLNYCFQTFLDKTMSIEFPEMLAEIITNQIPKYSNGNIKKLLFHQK

The nature of experiment [15]: qHTS assay for small molecule agonists of the antioxidant response element (ARE) signaling pathway (AID 651741; active = well fitted activation curve with a large enough effect in the signal ratio; the % refers to the signal ratio; also: potency is read from the fitted curve at half-maximal effect; as to activation: % of control where 0% means no effect). The conditions noted are these: HepG2 ARE-bla reporter, beta-lactamase FRET ratio, 16 h; series mostly up to 96 µM. The gist of the method: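 Quantitative HTS in HepG2 cells stably expressing an ARE-beta-lactamase reporter; 16 h compound exposure at 37 C, followed by 2 h room-temperature incubation with LiveBLAzer B/G FRET substrate and fluorescence measurement.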

Experiment [16] in a line: qHTS assay for small molecule activators of the nuclear factor-kappa B (NF-kB) signaling pathway (AID 651749; active = well fitted activation curve with a large enough effect in the signal ratio; the % refers to the signal ratio; also: % of control where 0% means no effect). The conditions noted are these: NF-kB-bla ME-180 cells, beta-lactamase FRET ratio, 16 h; active compounds read high. The procedure, abridged: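 Readout: beta-lactamase reporter driven by an NF-kB response element, detected fluorescently as loss of FRET. Cells were the ME-180 line, treated 16 hr at 37C with pin-transferred compound.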

A short description of experiment [17]: qHTS assay for small molecule disruptors of the mitochondrial membrane potential - 1 hr assay (AID 651754; calls by dose curve; also: nearly all actives have a fitted effect of over 35% in size; also: potency is read from the fitted curve at half-maximal effect). The conditions noted are these: series mostly up to 92.2 µM. The gist of the method:
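HepG2, 2,000 cells/well, overnight attachment; cpd or DMSO 1 hr, 37C/5% CO2; Mito-MPS dye 30 min, 37C; fluorescence monomer (490/535) and aggregate (540/590).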

The target in experiment [18] is Nuclear receptor ROR-gamma (Homo sapiens) (UniProt P51449). In words: qHTS assay for small molecule antagonists of the retinoid-related orphan receptor gamma (ROR-gamma) signaling pathway (AID 651802). Also: nearly all actives have a fitted effect of over 60% in size. Also: potency is read from the fitted curve at half-maximal effect. The conditions noted are these: ROR-gamma antagonist cell reporter assay; series mostly up to 92.2 µM. The gist of the method:
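CHO, TET-inducible ROR + RORE-LUC reporter, 1536-well qHTS. Compound pinned, doxycycline added, 16hr 37C/5% CO2. ONE-Glo, 30 min RT, luminescence; signal drop scored as antagonism.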

Experiment [19] deals with Thyroid hormone receptor beta (Homo sapiens) (UniProt P10828). In words: qHTS assay for small molecule agonists of thyroid hormone receptor beta signaling (AID 588545; calls by dose curve). The conditions noted are these: TR-UAS-bla GripTite HEK 293, beta-lactamase ratio, agonist mode, 18 h; series mostly up to 76.7 µM. The gist of the method:
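Cells (2500/well) were seeded, incubated 4 hrs at 37 C, dosed with a compound series, incubated 18 hrs, loaded with CCF4 dye for 2 hrs at RT, then read for fluorescence. Data were scaled between DMSO (0%) and 10 nM T3 (100%).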

Experiment [20] deals with Cytochrome P450 3A4 (Homo sapiens) (UniProt P08684). In words: qHTS Assay for Inhibitors and Substrates of Cytochrome P450 3A4 (AID 884). Also: % is scaled to controls: 0 for no effect and ±100 for the full control effect; nearly all actives have a fitted effect of over 50% in size. The conditions noted are these: recombinant CYP3A4, Luciferin-PPXE luminescence; series mostly up to 57.1 µM. The gist of the method: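 20 nM human CYP3A4 with 25 uM Luciferin-PPXE (at KM) in 200 mM KPO4, preincubated 10 min with compound; NADPH regeneration started a 60 min RT reaction. Luciferin detected by luminescence, normalized to 57 uM ketoconazole as full inhibition.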
Chain of Cytochrome P450 3A4 (Homo sapiens) (P08684 whole entry, looked up): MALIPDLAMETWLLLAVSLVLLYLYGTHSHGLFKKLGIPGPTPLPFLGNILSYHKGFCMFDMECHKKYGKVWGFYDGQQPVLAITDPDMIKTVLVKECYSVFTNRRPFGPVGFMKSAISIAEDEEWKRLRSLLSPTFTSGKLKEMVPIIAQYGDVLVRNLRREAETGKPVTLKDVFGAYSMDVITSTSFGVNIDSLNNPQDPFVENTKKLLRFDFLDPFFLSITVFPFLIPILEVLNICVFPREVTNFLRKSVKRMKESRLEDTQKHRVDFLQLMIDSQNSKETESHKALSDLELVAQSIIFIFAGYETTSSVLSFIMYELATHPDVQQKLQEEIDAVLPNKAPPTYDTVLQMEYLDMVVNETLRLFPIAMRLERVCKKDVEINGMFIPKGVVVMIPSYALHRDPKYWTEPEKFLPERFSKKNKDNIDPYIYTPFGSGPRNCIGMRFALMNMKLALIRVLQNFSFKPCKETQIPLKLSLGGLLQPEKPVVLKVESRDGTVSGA

Chain of Tumor necrosis factor (Homo sapiens) (P01375 whole entry, looked up): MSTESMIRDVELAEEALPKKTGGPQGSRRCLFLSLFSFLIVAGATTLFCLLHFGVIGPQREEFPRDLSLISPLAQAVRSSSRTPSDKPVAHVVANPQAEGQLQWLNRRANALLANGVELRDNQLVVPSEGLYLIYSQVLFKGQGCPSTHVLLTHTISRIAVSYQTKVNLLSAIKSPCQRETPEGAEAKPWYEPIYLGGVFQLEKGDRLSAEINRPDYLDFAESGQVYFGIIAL
Chain of Thyroid hormone receptor beta (Homo sapiens) (P10828 whole entry, looked up): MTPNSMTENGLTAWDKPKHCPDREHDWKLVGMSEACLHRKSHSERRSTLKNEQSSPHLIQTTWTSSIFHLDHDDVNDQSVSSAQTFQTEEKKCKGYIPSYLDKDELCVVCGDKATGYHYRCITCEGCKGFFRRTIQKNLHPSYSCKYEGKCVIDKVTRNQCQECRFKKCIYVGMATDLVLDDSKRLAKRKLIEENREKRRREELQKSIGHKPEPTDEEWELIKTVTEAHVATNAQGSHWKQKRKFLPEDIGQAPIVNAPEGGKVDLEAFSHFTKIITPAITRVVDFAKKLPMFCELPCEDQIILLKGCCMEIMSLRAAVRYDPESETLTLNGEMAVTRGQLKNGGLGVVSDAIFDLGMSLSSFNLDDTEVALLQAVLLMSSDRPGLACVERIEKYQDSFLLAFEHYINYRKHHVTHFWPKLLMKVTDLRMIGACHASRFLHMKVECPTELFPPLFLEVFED
Chain of Nuclear receptor ROR-gamma (Homo sapiens) (P51449 whole entry, looked up): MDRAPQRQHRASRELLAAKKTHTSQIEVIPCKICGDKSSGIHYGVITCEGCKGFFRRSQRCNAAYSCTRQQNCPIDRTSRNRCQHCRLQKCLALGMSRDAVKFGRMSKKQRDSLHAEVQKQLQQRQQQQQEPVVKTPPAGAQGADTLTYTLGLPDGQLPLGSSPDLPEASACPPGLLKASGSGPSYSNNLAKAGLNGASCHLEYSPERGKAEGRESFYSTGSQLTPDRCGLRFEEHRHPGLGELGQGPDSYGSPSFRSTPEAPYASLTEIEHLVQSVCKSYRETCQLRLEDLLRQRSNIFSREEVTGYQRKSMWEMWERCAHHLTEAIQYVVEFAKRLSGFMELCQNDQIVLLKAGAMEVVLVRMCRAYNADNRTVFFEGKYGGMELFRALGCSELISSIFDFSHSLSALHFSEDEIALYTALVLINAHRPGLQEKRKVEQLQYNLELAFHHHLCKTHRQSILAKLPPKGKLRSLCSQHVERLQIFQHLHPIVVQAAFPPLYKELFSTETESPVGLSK
Chain of Voltage-gated inwardly rectifying potassium channel KCNH2 (Homo sapiens) (Q12809 whole entry, looked up): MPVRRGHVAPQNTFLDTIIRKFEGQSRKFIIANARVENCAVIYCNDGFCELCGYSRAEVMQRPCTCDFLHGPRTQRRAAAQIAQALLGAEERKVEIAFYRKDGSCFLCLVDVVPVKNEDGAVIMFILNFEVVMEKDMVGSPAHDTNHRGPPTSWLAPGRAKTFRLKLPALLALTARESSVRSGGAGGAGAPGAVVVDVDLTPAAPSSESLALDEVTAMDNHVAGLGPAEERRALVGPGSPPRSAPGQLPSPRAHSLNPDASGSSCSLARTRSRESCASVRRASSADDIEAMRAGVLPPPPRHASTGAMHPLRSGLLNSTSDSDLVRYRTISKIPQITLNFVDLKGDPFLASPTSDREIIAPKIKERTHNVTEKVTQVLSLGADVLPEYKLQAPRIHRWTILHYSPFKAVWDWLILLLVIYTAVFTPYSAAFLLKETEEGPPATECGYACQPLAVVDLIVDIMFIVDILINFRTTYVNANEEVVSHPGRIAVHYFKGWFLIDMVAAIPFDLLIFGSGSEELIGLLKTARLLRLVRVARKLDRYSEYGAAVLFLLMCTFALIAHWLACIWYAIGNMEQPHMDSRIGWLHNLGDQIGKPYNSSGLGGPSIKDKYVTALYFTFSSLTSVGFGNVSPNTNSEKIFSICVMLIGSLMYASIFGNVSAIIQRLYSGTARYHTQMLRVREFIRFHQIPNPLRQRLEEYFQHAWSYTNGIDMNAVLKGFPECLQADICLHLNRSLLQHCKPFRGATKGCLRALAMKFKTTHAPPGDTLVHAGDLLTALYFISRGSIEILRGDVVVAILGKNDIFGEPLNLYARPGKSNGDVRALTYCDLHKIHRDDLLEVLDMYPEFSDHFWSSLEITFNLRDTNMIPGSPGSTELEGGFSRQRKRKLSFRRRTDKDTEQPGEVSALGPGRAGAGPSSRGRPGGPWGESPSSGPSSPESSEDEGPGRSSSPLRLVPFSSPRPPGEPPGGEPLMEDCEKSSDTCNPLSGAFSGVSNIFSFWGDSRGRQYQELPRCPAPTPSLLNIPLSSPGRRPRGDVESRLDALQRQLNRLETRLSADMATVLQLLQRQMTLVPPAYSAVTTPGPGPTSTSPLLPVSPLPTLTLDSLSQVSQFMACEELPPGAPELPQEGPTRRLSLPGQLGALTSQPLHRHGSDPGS

On to `O=[N+]([O-])c1ccccc1Nc1ccccc1`, for which the Potency in experiment [1] is above 92 µM; in experiment [2], above 92 µM; in [8] it was 35.5 µM (active). Moreover, in [3], the activity change, negative = cytotoxicity was -20.1%. In addition, the Potency result in [4], in experiment [6], in experiment [7], in experiment [10] and in experiment [11] was “inactive” throughout. For the same compound, the compound was called inactive in experiment [5] and in experiment [12]. In addition, the activation in experiment [9] was -4.76%.

Regarding `COc1ccc(C)cc1N`, the Potency in [1] and in [2] was above 92 µM in each case. The Potency result in experiment [13], in experiment [6], in [7], in [8], in experiment [15] and in experiment [17] was “inactive” throughout. Moreover, the Potency result in experiment [10], in experiment [18] and in experiment [11] was “inactive” each time. Also, the activation in experiment [14] was 9.32%; in [9] it was -5.11%; in experiment [16] it was -0.459%. For the same compound, in experiment [12], the outcome was inactive.

`CC(=O)c1ccc(Cl)c(Cl)c1Cl`: the Potency in experiment [1] and in experiment [2] was above 92 µM throughout. Besides, in [3], the activity change, negative = cytotoxicity was -14.4%. Further, the Potency entry in [4], in experiment [6], in experiment [7], in experiment [8], in [17] and in [10] was “inactive” in each case. In experiment [11], the Potency result is “inactive”. For the same compound, the compound was classed as inactive in [5] and in experiment [12]. The activation was 1.81% in experiment [14], -1.64% in experiment [9] and -0.287% in experiment [16].

`CCC(Cl)CC(Cl)C(Cl)C(Cl)C(Cl)C(C)Cl` (stereo not drawn): the Potency in experiment [1] is above 92 µM; in experiment [2], above 92 µM; in [15] it was 66.8 µM (active). In addition, the activity change, negative = cytotoxicity in experiment [3] was -16.5%. The Potency result in [4], in experiment [19], in experiment [17] and in experiment [10] was “inactive” each time. In addition, the result in experiment [5] was inactive. Moreover, the values for the activation in experiment [14] and in [16] were 4.73% and 0.226%, respectively.

Take `CCCCC(CC)COC(=O)COc1ccc(Cl)cc1Cl` (stereo not drawn): the Potency in [1] and in experiment [2] was above 92 µM throughout. In addition, the activity change, negative = cytotoxicity in [3] is 0.559%. Moreover, the Potency entry in experiment [4], in experiment [20], in experiment [6], in [7], in [19] and in experiment [8] was “inactive” throughout. Also, the Potency entry in [17], in experiment [10] and in experiment [11] was “inactive” in each case. The activation in experiment [14] was -3.61% and -5.37%; in experiment [9], -1.29% and -1.26%. In addition, the compound was classed as inactive in experiment [12].

Consider `C=Cc1cccc(C)c1`, for which the Potency in experiment [1] and in [2] was above 92 µM in each case. The activity change, negative = cytotoxicity in experiment [3] was 4.07%. Also, the Potency result in experiment [4], in [20], in experiment [6], in experiment [7], in [19] and in experiment [8] was “inactive” throughout. The Potency entry in experiment [15], in experiment [17], in [10], in [18] and in experiment [11] was “inactive” each time. The activation in [14] is -2.15%; in [9] it was -1.54%. Also, the compound was called inactive in [12].

For the compound `Oc1c(Cl)cc(Cl)c(Cl)c1Cl`, the Potency in experiment [1] was 57 µM (active); in experiment [2] it was above 92 µM; in [15], 33.5 µM (active); in experiment [9], 44.7 µM (active); in [17] it was 42.2 µM (active); in experiment [18], 33.5 µM (active). Besides, the activity change, negative = cytotoxicity in experiment [3] was -2.17%. Further, in experiment [5], the outcome was inactive. For the same compound, the Potency entry in experiment [20], in experiment [6], in experiment [7], in [19], in experiment [8] and in experiment [10] was “inactive” each time. Besides, in [11], the Potency result was “inactive”. For the same compound, the activation was 5.94% in experiment [14]; 2.74% in experiment [9]; -0.537% and 2.41% in experiment [16].

Source of the values: PubChem BioAssay (NCATS).
